Screens: PubChem BioAssay, several laboratories
PTK2B oligo ant: Pyk2 (human) oligomerization antagonism; Q14289; Q293 cells, Pyk2 FERM NanoBiT luminescence; stronger effect = lower value; z-score (the deposit names both 25 µM and 10 µM); actives 0.83% (n = 99,000); AID 1347419;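 active = Z-score of -3 or lower, scaled per plate to the spread of control and sample wells; inactive = z-score above -3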;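 also: negative z-score means lost luminescence so less FERM oligomerization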
CYP2C19 act: cytochrome P450 2C19 (human) activation; activation factor at 5 µM; 96,000 tested, under 10 active; recombinant CYP2C19, luciferin-H EGE luminescence; stronger effect = higher value; 0 = fully inhibited enzyme, 1 = untreated enzyme; AID 1025;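 active = activation factor of at least 2 at 5 µM in the primary screen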;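 also: 0 = wells with 2.5 mM tranylcypromine and 1 = vehicle-only wells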
CYP2C9 inh: human CYP2C9 inhibition; P11712; CYP2C9 Supersomes, luciferin-H conversion, luminescence; actives 20% (n = 96,000); inhibition, % at 5 µM;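 active = blocking of liver enzyme CYP2C9 beyond about 50% at 5 µM, limit read from the data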
Target sequence (P11712 whole entry, looked up): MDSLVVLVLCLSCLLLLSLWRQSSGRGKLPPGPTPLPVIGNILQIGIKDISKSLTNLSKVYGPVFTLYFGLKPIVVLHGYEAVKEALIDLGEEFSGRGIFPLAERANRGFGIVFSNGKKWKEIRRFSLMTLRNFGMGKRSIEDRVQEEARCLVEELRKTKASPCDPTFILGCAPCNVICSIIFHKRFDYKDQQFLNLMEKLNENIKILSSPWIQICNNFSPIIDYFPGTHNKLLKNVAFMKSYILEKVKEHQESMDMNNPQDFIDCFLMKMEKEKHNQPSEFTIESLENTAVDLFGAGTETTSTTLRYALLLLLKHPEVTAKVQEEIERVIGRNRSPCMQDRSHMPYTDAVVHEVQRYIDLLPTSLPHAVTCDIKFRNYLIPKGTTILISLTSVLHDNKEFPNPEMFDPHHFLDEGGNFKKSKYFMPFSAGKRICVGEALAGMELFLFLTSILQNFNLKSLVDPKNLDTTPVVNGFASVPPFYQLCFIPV
CYP2C19 inh: inhibitors of human CYP2C19 | CYP2C19 Supersomes, luciferin-H EGE luminescence, 30 min | inhibition, % at 5 µM | actives 21% (n = 96,000) | AID 778;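 active = CYP2C19 inhibition above a set limit at 5 µM in the primary screen, cut at about 50% in these data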;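 also: plate controls were negative control wells for no effect and 2.5 mM tranylcypromine positive control for full effect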
Cav32 inh: blocks human Cav3.2 T-type calcium channel | actives 4% (n = 100,000) | B-score at 10 µM | Cav3.2-expressing cells, Fluo-4 calcium fluorescence FDSS; stronger effect = lower value | AID 449739;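 active = single-dose well whose peak fluorescence ratio is a statistical outlier from its plate by either plate-standardised score or position-corrected B-score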
CYP2C9 act: CYP2C9 (human) activation; activation factor at 5 µM; recombinant CYP2C9, luciferin-H conversion, luminescence; stronger effect = higher value; factor 1 = untreated enzyme, 0 = blocked; P11712; AID 1024; actives 1.4% (n = 96,000);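 active = activation factor of 2 or more for CYP2C9 at a 5 µM dose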;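 also: 0 = sulfaphenazole-blocked wells and 1 = vehicle-only wells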
* marks the source's active call; other numbers are inactive results; nt = not tested or not shown. In the library only some 27% were active in any assay of this set; here they are far more common.

SMILES	PTK2B oligo ant	CYP2C19 act	CYP2C9 inh	CYP2C19 inh	Cav32 inh	CYP2C9 act
O=C1C2C3C=CC(C3)C2C(=O)N1CCN1CCN(S(=O)(=O)c2ccc3ccccc3c2)CC1 (configuration not stated)	-1.14	0.7	-70.5	33.7	-0.0437	1.7
COc1ccc(C(=O)NC(=S)NCc2ccco2)cc1OC	-0.34	0.5	69.5*	53.9*	0.775	0.3
Cc1ccc(C(=O)C2CCN(CC(=O)Nc3ccc(N(C)C)cc3)CC2)cc1	-0.23	0.8	38.8	15.0	-0.364	0.6
COCCNC(=O)c1onc(CSc2ccccc2)c1C(=O)O	nt	0.8	34.5	24.9	0.791	0.7
COC(=O)c1ccc2c(c1)NC(=O)C1CCCN21 (configuration not stated)	nt	nt	nt	nt	-4.26*	nt
Cc1ccc(N2CC(C(=O)NCc3ccccn3)CC2=O)cc1 (configuration not stated)	0.76	0.8	25.6	17.0	0.636	0.7
O=C1N[C@@H](Cc2ccccc2)C(=O)N2[C@@H]1C[C@@]1(Br)c3ccccc3N(S(=O)(=O)c3ccccc3)[C@@H]21	nt	nt	nt	nt	-1.32	nt
COc1ccc(C2Oc3ccccc3C3=C2C(c2cccs2)n2ncnc2N3)cc1 (configuration not stated)	-3.68*	0.8	67.4*	22.0	-7.06*	0.3
CCOc1ccc(Cn2nnc(C(=O)NCc3ccc(OC)cc3)c2N)cc1	nt	1	-10.0	-2.9	-5.21*	1.1
Cc1ccccc1-n1nnnc1SCC(N)=O	0.49	1	3.3	-3.6	-0.0404	1
Cc1cc(N)n(-c2nc(-c3cccnc3)nc3ccccc23)n1	-0.17	0.9	36.8	6.8	nt	0.6
c1cnc2ccc(C(c3nnnn3C3CCCCC3)N3CCN4CCCC4C3)cc2c1 (configuration not stated)	-0.4	1	68.8*	-0.6	0.652	0.3
COc1cccc(NC(=O)Cn2nnc(C(=O)Nc3ccccc3)c2N)c1	-0.11	1	21.9	4.9	-0.195	0.8
Cc1ccc(NC(=O)C2C3C=CC4(CN(Cc5cccnc5)C(=O)C24)O3)cc1 (configuration not stated)	nt	0.9	10.3	12.8	1.25	0.9
Cc1cc(NC(=O)COc2ccccc2)n(-c2ccccc2)n1	0.62	0.7	15.4	29.7	0.682	0.8
CC(C)C[C@H](NC(=O)c1[nH]cnc1C(=O)Nc1ccccc1)C(=O)OC(C)(C)C	nt	nt	nt	nt	1.58	nt
O=S(=O)(Nc1ccccc1Cl)c1ccc(F)cc1	-0.43	0.1	50.8*	89.0*	-1.19	0.5
CCC(C)(C(=O)NC1CCCCC1)N(Cc1cccs1)C(=O)Cc1cccs1 (configuration not stated)	-2.58	0.8	32.1	23.2	-7.69*	0.7
COc1ccc2c(c1)c1ncn(CCc3ccccc3)c(=O)c1n2C	-0.26	0.4	92.1*	58.5*	-1.37	0.1
CC1CCCCN1C(=O)CSc1nnc(CSc2ncccn2)n1C (configuration not stated)	0.11	1.1	-8.6	-14.7	-0.283	1.1
C1CN(CC23CC4CC(CC(C4)C2)C3)CCO1	-0.61	nt	nt	nt	0.784	nt
O=C(CSc1ncnc2c1oc1ccccc12)Nc1cccc(F)c1	-0.57	0.4	76.1*	60.5*	-1.01	0.2
Cc1cc(NC(=O)CSc2nnc3c(C)cc4cc5c(cc4n23)OCO5)no1	nt	1	12.9	2.0	nt	0.9
O=C(COC(=O)c1ccccc1)c1ccc(Br)cc1	0.59	0.4	12.9	56.5*	-2.23	0.9
O=C(Nc1nc2ccccc2n1Cc1ccccc1)c1ccc(COc2ccccc2[N+](=O)[O-])o1	-0.62	0.9	36.8	9.4	-2.59	0.6
SMILES	PTK2B oligo ant	CYP2C19 act	CYP2C9 inh	CYP2C19 inh	Cav32 inh	CYP2C9 act
O=C(Nc1nc(N2C(=O)c3ccccc3C2=O)n(-c2ccccc2)n1)c1ccc(Cl)cc1	-0.53	0.9	15.1	12.3	-1.78	0.8
COC(=O)c1cccc(NC(=O)C(C)N2C(=O)c3ccccc3C2=O)c1 (configuration not stated)	1.28	0.5	98.5*	48.4	-3.07	0
CN(C)c1nc(N)nc(CSc2nnnn2-c2ccc(C(=O)O)cc2)n1	-0.52	1	-21.4	-3.8	1.04	1.2
CS(=O)(=O)N1CCc2cc(C(=O)OCC(=O)c3ccccc3)ccc21	-0.31	1.1	-9.6	-10.8	-1.08	1.1
COc1ccc2c(c1)c1nc(SCC(C)C)n(CCO)c(=O)c1n2C	nt	0.8	33.4	17.0	-0.464	0.7
CNS(=O)(=O)c1ccc(Oc2ccc(S(=O)(=O)NC)cc2)cc1	1.33	0.9	39.7	10.2	-0.0164	0.6
Cc1ccc(-c2nn(-c3ccccc3)cc2/C=N/NS(=O)(=O)c2ccccc2)cc1	-1.37	0.7	65.8*	26.6	-1.93	0.3
COc1ccc(CCn2c(C)cc3c(c2=O)C(c2ccncc2)C(C#N)=C(N)O3)cc1OC (configuration not stated)	0.4	0.2	79.2*	82.9*	0.435	0.2
CC(C)CCNC(=O)Cn1c(NCCC(C)C)nc2c1c(=O)n(C)c(=O)n2C	nt	nt	nt	nt	1.32	nt
S=C(NCc1ccccn1)Nc1ccc(Cl)c(Cl)c1	-0.31	0.5	24.8	50.6*	nt	0.8
C[C@H](O)CC1=C[C@H](O)[C@@H](C)OC1=O	nt	nt	nt	nt	0.691	nt
COc1cccc(C2c3c(oc4ccc(Cl)cc4c3=O)C(=O)N2c2cc(C)on2)c1OC (configuration not stated)	-1.25	0.7	28.9	25.9	-1.97	0.7
COc1ccc(C(=O)CSc2nnc(CNc3ccc(C)cc3C)n2Cc2ccco2)cc1	1.48	0.1	57.4*	87.5*	nt	0.4
Cc1nc(N/C(N)=N/S(=O)(=O)c2ccc([N+](=O)[O-])cc2)nc2ccccc12	1.39	nt	nt	nt	nt	nt
COc1ccc(CSCC(=O)N/N=C/c2ccccc2OCc2ccccc2)cc1	0.74	0.7	49.1	30.7	-5.75*	0.5
COCc1cc(C)nc(N2CCN(c3ccccc3)CC2)c1C#N	0.79	0.3	-139.2	68.8*	-4.47*	2.4*
COc1ccc(-c2nnc(SCC(=O)c3[nH]c(C)c(C(C)=O)c3C)o2)cc1	1.05	0.4	36.1	63.3*	-1.66	0.6
CC(=O)NCCc1nc2ccccc2n1Cc1ccc(C)cc1	nt	0.3	42.0	68.8*	-1.97	0.6
CCCNC(=O)N1CCN(S(=O)(=O)c2ccc(C)cc2)CC1	1.52	0.9	-6.2	9.4	0.534	1.1
O=C(CC(SCc1ccco1)c1ccc(O)cc1)c1cccs1 (configuration not stated)	0.83	0.2	97.6*	79.3*	-4.48*	0
Cc1ccc(OC(=O)CCC(=O)OCCCC(F)(F)C(F)(F)F)cc1	0.89	1.1	-7.3	-13.7	0.452	1.1
CCC(C)c1ccc(NC(=O)COc2c(F)c(F)c(C(F)(F)F)c(F)c2F)cc1 (configuration not stated)	-1.75	nt	nt	nt	nt	nt
O=c1c2ccccc2nc2n1CCCCN2	1.12	0.9	15.5	11.0	0.285	0.8
CCc1ccc(N(CC)C(=O)c2ccc3c(Cl)c4c(nc3c2)CCC4)cc1	nt	nt	nt	nt	-3.24*	nt
CCn1ncc(Br)c1C(=O)N(C)C12CC3CC(CC(C3)C1)C2	2.88	0.9	12.7	11.2	-5.06*	0.9
